In PubChem BioAssay (NCATS):
Inconclusive results are not listed. The source made the active and inactive calls. Calls come from the whole dose curve; as a rule, active = well fitted curve in the direction sought with a large enough effect; inconclusive = small, poorly fitted or top-dose-only effect, or another doubt; inactive = no such curve, though single readings can be large; an effect the other way counts as inactive or inconclusive.

What was measured:
[1] = Quantitative High-Throughput drug screen in 47 multiple myeloma cell lines against the NCATS MIPE library collection: KMM1_JCRB cell viability assay (AID 1918960); note: nearly all actives have a fitted effect of over 30% in size
Method in brief: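 ATP readout (CellTiter-Glo), 48 h drug incubation, 37 °C/5% CO2, 500 cells per well; normalisation to DMSO (100%) and media-only (0%) controls.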

[2] = Quantitative High-Throughput drug screen in 47 multiple myeloma cell lines against the NCATS MIPE library collection: JIM1_ECACC cell viability assay (AID 1918964)
Method in brief: (§1)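 Myeloma cells (500 per well) were exposed to MIPE 4.0 compounds by pin transfer and incubated 48 hours at 37C, 5% CO2. Viability was read as ATP by CellTiter-Glo luminescence, normalised to DMSO (100%) and media-only (0%) wells.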

[3] = Quantitative High-Throughput drug screen in 47 multiple myeloma cell lines against the NCATS MIPE library collection: INA6_PLB cell viability assay (AID 1918965; note: nearly all actives have a fitted effect of over 55% in size)
Method in brief: (§2)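 Approved and investigational drugs from MIPE 4.0 were added by pin tool to 500 cells per well. After 48 hours at 37C, ATP-based CellTiter-Glo luminescence indicated remaining viability.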

[4] = Quantitative High-Throughput drug screen in 47 multiple myeloma cell lines against the NCATS MIPE library collection: JJN3_DSMZ cell viability assay (AID 1918966; note: nearly all actives have a fitted effect of over 50% in size)
Method in brief: as §1

[5] = Quantitative High-Throughput drug screen in 47 multiple myeloma cell lines against the NCATS MIPE library collection: KMS27_JCRB cell viability assay (AID 1918970); conditions: KMS27 myeloma cells, CellTiter-Glo ATP viability, 48 h; viability (% of DMSO): at 45.8 µM (top of the series); note: nearly all actives have a fitted effect of over 30% in size
Method in brief: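 Luminescent ATP read-out (CellTiter-Glo, 5 min at room temperature) after 48 h compound exposure of 500 KMS27_JCRB cells per well; DMSO wells define full viability and media-only wells zero.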

[6] = Quantitative High-Throughput drug screen in 47 multiple myeloma cell lines against the NCATS MIPE library collection: Karpas25_ECACC cell viability assay (AID 1918968; note: nearly all actives have a fitted effect of over 35% in size)
Method in brief: as §1

[7] = Quantitative High-Throughput drug screen in 47 multiple myeloma cell lines against the NCATS MIPE library collection: H1112_PLB cell viability assay (AID 1918967; note: nearly all actives have a fitted effect of over 30% in size)
Method in brief: as §1

[8] = Quantitative High-Throughput drug screen in 47 multiple myeloma cell lines against the NCATS MIPE library collection: Karpas417_ECACC cell viability assay (AID 1918961); conditions: Karpas417 myeloma viability, CellTiter-Glo ATP luminescence, 48 h; viability (% of DMSO): at 45.8 µM (top of the series)
Method in brief: as §2

[9] = Quantitative High-Throughput drug screen in 47 multiple myeloma cell lines against the NCATS MIPE library collection: KHM11_PLB cell viability assay (AID 1918962); note: nearly all actives have a fitted effect of over 35% in size
Method in brief: (§3)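 Viability readout: CellTiter-Glo luminescence following 5 min room-temperature incubation with reagent. Prior exposure: 48 h, 37C, humidified 5% CO2, 500 cells per well.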

[10] = Quantitative High-Throughput drug screen in 47 multiple myeloma cell lines against the NCATS MIPE library collection: JIM3_ECACC cell viability assay (AID 1918963; note: nearly all actives have a fitted effect of over 35% in size)
Method in brief: as §3
Potency is the fitted concentration of half-maximal effect.

CCCCCCOC(=O)N=C(N)c1ccc(NCc2nc3cc(C(=O)N(CCC(=O)OCC)c4ccccn4)ccc3n2C)cc1
Potency [1]: 16.6 µM (active) | Potency [2]: 8.33 µM (active) | Potency [3]: 16.6 µM (active) | Potency [4]: 18.7 µM (active) | Potency [5]: 11.8 µM (active)

CC(C)N(CCCNC(=O)Nc1ccc(C(C)(C)C)cc1)C[C@H]1O[C@@H](n2cc(Br)c3c(N)ncnc32)[C@H](O)[C@H]1O
Potency [1]: inactive | Potency [3]: 18.7 µM (active) | Potency [6]: 14.8 µM (active) | Potency [5]: inactive

OC[C@H]1O[C@@H](Oc2ccc(O)cc2)[C@H](O)[C@@H](O)[C@H]1O
Potency [1]: inactive | Potency [6]: inactive

O=S(=O)(O)c1ccc2cc(N=Nc3cc(S(=O)(=O)O)c4cccnc4c3O)ccc2c1
Potency [1]: inactive | Potency [4]: 18.7 µM (active) | Potency [6]: inactive | Potency [5]: inactive

CC[C@]1(O)C[C@H]2CN(CCC3=c4ccccc4=N[C]3[C@@](C(=O)OC)(c3cc4c(cc3OC)N(C)[C@H]3[C@@](O)(C(N)=O)[C@H](O)[C@]5(CC)C=CCN6CC[C@]43[C@@H]65)C2)C1
Potency [1]: 0.105 µM (active) | Potency [4]: 0.372 µM (active) | Potency [7]: 0.0332 µM (active) | Potency [5]: 0.296 µM (active)

NC(N)=Nc1nc(CSCCC(N)=NS(N)(=O)=O)cs1
Potency [1]: inactive | Potency [3]: 11.8 µM (active) | Potency [7]: 16.6 µM (active) | Potency [6]: 11.8 µM (active)

CN(CC=CC#CC(C)(C)C)Cc1cccc2ccccc12
Potency [1]: inactive | Potency [2]: inactive | Potency [5]: inactive

COc1ccc2cc1Oc1ccc(cc1)C[C@H]1c3cc(c(OC)cc3CCN1C)Oc1c(OC)c(OC)cc3c1[C@H](C2)N(C)CC3
Potency [1]: 5.9 µM (active) | Potency [3]: 18.7 µM (active) | Potency [7]: 20.9 µM (active) | Potency [6]: 20.9 µM (active) | Potency [5]: 3.72 µM (active)

CCC(c1ccc(O)cc1)C(CC)c1ccc(O)cc1 (stereo unspecified)
Potency [1]: inactive | Potency [3]: inactive | Potency [7]: 8.33 µM (active)

CCCCC[C@H](O)C=C[C@H]1[C@H](O)CC(=O)[C@H]1CCCCCCC(=O)O
Potency [1]: inactive | Potency [2]: inactive | Potency [4]: 7.43 µM (active) | Potency [7]: inactive | Potency [6]: 23.5 µM (active) | Potency [5]: inactive

COc1cc(N2CCN(C)CC2)ccc1Nc1nc(N)c(C(=O)c2c(Cl)cccc2Cl)s1
Potency [1]: 18.7 µM (active) | Potency [7]: inactive | Potency [5]: 23.5 µM (active)

NC(=O)c1ccc(N(C(N)=O)c2c(F)cccc2F)nc1-c1ccc(F)cc1F
Potency [1]: inactive | Potency [2]: inactive | Potency [3]: 18.7 µM (active) | Potency [7]: 5.26 µM (active) | Potency [6]: 7.43 µM (active) | Potency [5]: inactive

C[C@@H]1CCO[C@H]2Cn3cc(C(=O)NCc4ccc(F)cc4F)c(=O)c(O)c3C(=O)N12
Potency [1]: inactive | Potency [2]: 23.5 µM (active) | Potency [3]: 20.9 µM (active) | Potency [7]: inactive | Potency [6]: 18.7 µM (active) | Potency [5]: inactive

CN(C)CCN(Cc1ccc(Cl)cc1)c1ccccn1
Potency [1]: inactive | Potency [3]: 20.9 µM (active) | Potency [4]: inactive | Potency [6]: 11.8 µM (active) | Potency [5]: inactive

c1ccc(-c2oc3ncnc(NC[C@@H]4CCCO4)c3c2-c2ccccc2)cc1
Potency [1]: 3.32 µM (active) | Potency [3]: 16.6 µM (active) | Potency [4]: 16.6 µM (active) | Potency [7]: inactive | Potency [5]: 4.69 µM (active)

C[C@@H](NC(=O)c1ncnc(N)c1Cl)c1ncc(C(=O)Nc2cc(C(F)(F)F)c(Cl)cn2)s1
Potency [8]: 2.96 µM (active) | Potency [9]: 5.26 µM (active) | Potency [10]: 13.2 µM (active) | Potency [4]: 18.7 µM (active) | Potency [7]: 16.6 µM (active)

C[C@H]1[C@H](O)O[C@@H]2O[C@@]3(C)CC[C@@H]4[C@H](C)CC[C@@H]1[C@@]24OO3
Potency [8]: 2.09 µM (active) | Potency [3]: 1.66 µM (active) | Potency [7]: 16.6 µM (active) | Potency [6]: 1.66 µM (active) | Potency [5]: 13.2 µM (active)

NC(=O)c1ncn([C@@H]2O[C@H](CO)[C@@H](O)[C@@H]2O)n1
Potency [9]: inactive | Potency [10]: inactive | Potency [2]: inactive | Potency [3]: inactive | Potency [7]: inactive | Potency [6]: inactive | Potency [5]: inactive

N#Cc1c(N(CC(=O)O)CC(=O)O)sc(C(=O)O)c1CC(=O)O
Potency [8]: inactive | Potency [2]: 5.9 µM (active) | Potency [3]: 14.8 µM (active) | Potency [6]: 18.7 µM (active)

C#C[C@]1(O)CC[C@H]2[C@H]3CCc4cc(OC)ccc4[C@H]3CC[C@@]21C
Potency [9]: 18.7 µM (active) | Potency [10]: inactive | Potency [3]: 16.6 µM (active) | Potency [7]: inactive

CCC(=O)OCC(=O)[C@@]1(OC(=O)CC)[C@@H](C)C[C@@H]2[C@H]3CCC4=CC(=O)C=C[C@]4(C)[C@@]3(F)[C@@H](O)C[C@@]21C
Potency [8]: 0.0935 µM (active) | Potency [9]: inactive | Potency [2]: 6.62 µM (active) | Potency [7]: inactive | Potency [6]: 0.118 µM (active) | Potency [5]: 4.18 µM (active)

CC(C)c1c(C(=O)Nc2ccccc2)c(-c2ccccc2)c(-c2ccc(F)cc2)n1CC[C@H](O)C[C@@H](O)CC(=O)O
Potency [9]: 18.7 µM (active) | Potency [10]: 14.8 µM (active) | Potency [3]: 8.33 µM (active) | Potency [6]: 11.8 µM (active) | Potency [5]: 4.69 µM (active)

Cc1cccc2c1CC[C@H](CN1CCC(c3c(Cl)cccc3Cl)CC1)C[C@@H]2O
Potency [9]: 20.9 µM (active) | Potency [10]: 14.8 µM (active) | Potency [3]: 18.7 µM (active) | Potency [6]: 18.7 µM (active)

Cc1cc(CS(=O)(=O)c2ccccc2)cc(OCc2ccc(CN3CCC[C@H]3CO)cc2)c1
Potency [8]: 3.72 µM (active) | Potency [10]: 20.9 µM (active) | Potency [3]: 18.7 µM (active) | Potency [7]: 16.6 µM (active) | Potency [6]: 16.6 µM (active) | Potency [5]: 4.18 µM (active)
